Measured values taken from PubChem BioAssay AID1159580 (chemical genetic matrix, 2015).
Several values for one entry are separate records, joined by “and”; a condition that tells them apart may be missing. Identical values can stand only once. Hit rate of the full screen: of about 5,500 compounds, about 2,000 (36%) were called active. Roughly 18% stayed inconclusive and do not appear here. Rule as the data show it: active = normalized growth mostly below about 0.91 (no sharp cut-off); inconclusive = no clear call, values can overlap the other calls; inactive = mostly above about 0.92. The list shows a part of the results.

Assay: chemical genetic growth profiling, strain panel (AID 1159580);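 also: tested at 20 µM; growth read once vehicle control cultures reached saturation at 30 °C; 1 = growth at the plate median or of vehicle wells; lower values mean less growth of the strain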
Conditions: S. cerevisiae deletion strains, growth OD

Measured: normalized growth

COc1ccccc1OCC(O)CO (stereo not drawn)
inactive: locus YAL021C, strain ccr4, active compounds read low 1.02 | locus YAL026C, strain drs2, active compounds read low 1.02 | locus YAL030W, strain snc1, active compounds read low 1.02 | locus YBL061C, strain skt5, active compounds read low 1.02 | locus YBR009C, strain hhf1, active compounds read low 1.02 | locus YBR021W, strain FUR4, active compounds read low 1.02 | locus YBR023C, strain chs3, active compounds read low 1.02 | locus YBR171W, strain sec66, active compounds read low 1.04 | locus YBR229C, strain ROT2, active compounds read low 1 | locus YBR231C, strain swc5, active compounds read low 1.02 | locus YBR279W, strain paf1, active compounds read low 1.03 | locus YCL011C, strain gbp2, active compounds read low 1.02 | locus YCL016C, strain dcc1, active compounds read low 1.02 | locus YCL029C, strain bik1, active compounds read low 0.972 | locus YCL061C, strain MRC1, active compounds read low 1.03 | locus YCL069W, strain vba3, active compounds read low 1.01 | locus YCR088W, strain abp1, active compounds read low 1.02 | locus YDL005C, strain med2, active compounds read low 1.04 | locus YDL035C, strain GPR1, active compounds read low 1.02 | locus YDL040C, strain nat1, active compounds read low 1.02 | locus YDL074C, strain BRE1, active compounds read low 1 | locus YDL101C, strain DUN1, active compounds read low 1.01 | locus YDL134C, strain PPH21, active compounds read low 0.997 | locus YDL185W, strain tfp1, active compounds read low 1 | locus YDL192W, strain arf1, active compounds read low 1 | locus YDR001C, strain nth1, active compounds read low 1.02 | locus YDR069C, strain doa4, active compounds read low 1.02 | locus YDR101C, strain arx1, active compounds read low 0.972 | locus YDR137W, strain rgp1, active compounds read low 1.03 | locus YDR159W, strain sac3, active compounds read low 1.02 | locus YDR162C, strain NBP2, active compounds read low 1.01 | locus YDR195W, strain ref2 1.02 | locus YDR297W, strain sur2, active compounds read low 1.02 | locus YDR318W, strain mcm21, active compounds read low 1.02 | locus YDR334W, strain swr1, active compounds read low 1.03 | locus YDR335W, strain msn5, active compounds read low 1.03 | locus YDR388W, active compounds read low 0.99 | locus YDR392W, strain spt3, active compounds read low 0.987 | locus YDR502C, strain sam2, active compounds read low 1.02 | locus YEL003W, strain gim4, active compounds read low 1.01 | locus YEL037C, strain rad23, active compounds read low 1.02 | locus YEL061C, strain CIN8 (second series), active compounds read low 1.02 | locus YEL061C, strain CIN8, active compounds read low 1.03 | locus YER015W, strain faa2, active compounds read low 1.02 | locus YER016W, strain bim1, active compounds read low 1.04 | locus YER110C, active compounds read low 0.988 | locus YER111C, strain swi4, active compounds read low 1.02 | locus YER155C, strain BEM2 (second series), active compounds read low 1.02 | locus YER155C, strain BEM2, active compounds read low 1.01 | locus YER167W, strain BCK2, active compounds read low 1 | locus YFR010W, strain ubp6, active compounds read low 1.02 | locus YGL078C, strain dbp3, active compounds read low 1.02 | locus YGL086W, strain mad1, active compounds read low 1 | locus YGL167C, strain pmr1, active compounds read low 1.02 | locus YGL173C, strain kem1, active compounds read low 1.02 | locus YGL227W, strain vid30, active compounds read low 1.03 | locus YGL240W, strain doc1, active compounds read low 1.03 | locus YGL248W, strain PDE1, active compounds read low 1.01 | locus YGL253W, strain hxk2, active compounds read low 1.01 | locus YGR078C, strain PAC10, active compounds read low 1.01 | locus YGR135W, strain pre9, active compounds read low 1.04 | locus YGR252W, strain gcn5, active compounds read low 1.22 | locus YHR013C, strain ard1, active compounds read low 1.04 | locus YHR027C, strain rpn1, active compounds read low 1.01 | locus YHR030C, strain SLT2, active compounds read low 1 and 0.993 | locus YHR079C, strain IRE1 (second series), active compounds read low 0.988 | locus YHR079C, strain IRE1, active compounds read low 0.965 | locus YHR094C, strain hxt1, active compounds read low 0.978 | locus YHR129C, strain ARP1, active compounds read low 0.964 | locus YHR142W, strain chs7, active compounds read low 1.03 | locus YHR200W, strain rpn10, active compounds read low 1.01 | locus YIL066C, strain RNR3, active compounds read low 1 | locus YIL073C, strain SPO22, active compounds read low 1.05 | locus YIL125W, strain kgd1, active compounds read low 1.01 | locus YIR030C, strain dcg1, active compounds read low 0.99 | locus YJL092W, strain hpr5, active compounds read low 1.03 | locus YJL095W, strain BCK1 (second series), active compounds read low 1.02 | locus YJL095W, strain BCK1, active compounds read low 1.03 and 0.964 | locus YJL115W, strain asf1, active compounds read low 1.02 | locus YJL129C, strain trk1, active compounds read low 1.04 | locus YJL134W, strain LCB3, active compounds read low 1 | locus YJL154C, strain vps35, active compounds read low 1.01 | locus YJL164C, strain tpk1, active compounds read low 1.02 | locus YJL166W, strain qcr8, active compounds read low 1.03 | locus YJL168C, strain set2, active compounds read low 0.986 | locus YJL187C, strain SWE1 (second series), active compounds read low 1.01 | locus YJL187C, strain SWE1, active compounds read low 1.05 | locus YJR043C, strain POL32, active compounds read low 1.01 | locus YJR066W, strain TOR1, active compounds read low 0.924 | locus YKL009W, strain mrt4, active compounds read low 1.01 | locus YKL068W, active compounds read low 1.01 | locus YKL085W, strain MDH1 (second series), active compounds read low 0.999 | locus YKL085W, strain MDH1, active compounds read low 0.999 | locus YKL160W, strain elf1, active compounds read low 1.02 | locus YKR001C, strain vps1, active compounds read low 0.998 | locus YKR026C, strain gcn3, active compounds read low 1.02 | locus YKR091W, strain srl3, active compounds read low 1.02 | locus YLL001W, strain dnm1, active compounds read low 1.02 | locus YLL026W, active compounds read low 1.02 | locus YLL041C, strain sdh2, active compounds read low 1.01 | locus YLR027C, strain aat2, active compounds read low 1.01 | locus YLR039C, strain RIC1, active compounds read low 1.02 | locus YLR058C, strain SHM2, active compounds read low 1.01 | locus YLR102C, strain apc9, active compounds read low 0.982 | locus YLR113W, strain HOG1, active compounds read low 0.999 | locus YLR221C, strain rsa3, active compounds read low 1.01 | locus YLR258W, strain gsy2, active compounds read low 1.01 | locus YLR262C, strain YPT6 (second series), active compounds read low 1.02 | locus YLR262C, strain YPT6, active compounds read low 1.04 | locus YLR268W, strain sec22, active compounds read low 1.01 | locus YLR320W, strain mms22, active compounds read low 1.03 | locus YLR330W, strain CHS5, active compounds read low 1.02 | locus YLR342W, strain FKS1 (second series), active compounds read low 1.01 | locus YLR342W, strain FKS1, active compounds read low 1.02 | locus YLR357W, strain rsc2, active compounds read low 1.03 | locus YLR370C, strain arc18, active compounds read low 1.02 | locus YLR371W, strain rom2, active compounds read low 0.965 | locus YLR384C, strain iki3, active compounds read low 1.02 | locus YLR418C, strain cdc73, active compounds read low 1.06 | locus YML016C, strain PPZ1, active compounds read low 1 | locus YML032C, strain rad52, active compounds read low 1.01 | locus YML120C, strain ndi1, active compounds read low 1.02 | locus YML124C, strain tub3, active compounds read low 0.996 | locus YMR058W, strain fet3, active compounds read low 1.02 | locus YMR078C, strain ctf18, active compounds read low 0.99 | locus YMR125W, strain sto1, active compounds read low 1.06 | locus YMR129W, active compounds read low 1.02 | locus YMR205C, strain PFK2, active compounds read low 1.02 | locus YMR223W, strain ubp8, active compounds read low 1.03 | locus YMR231W, strain pep5, active compounds read low 1.02 | locus YMR307W, strain GAS1, active compounds read low 1.05 | locus YNL067W, strain RPL9B, active compounds read low 1.02 | locus YNL071W, strain lat1, active compounds read low 1.02 | locus YNL153C, strain GIM3, active compounds read low 1.01 | locus YNL183C, strain NPR1, active compounds read low 0.956 | locus YNL209W, strain ssb2, active compounds read low 1.02 | locus YNL233W, strain BNI4, active compounds read low 1.01 | locus YNL248C, strain rpa49, active compounds read low 1.04 | locus YNL250W, strain rad50, active compounds read low 1.02 | locus YNL271C, strain bni1, active compounds read low 1.01 | locus YNL298W, strain CLA4, active compounds read low 1.01 | locus YNL307C, strain MCK1, active compounds read low 0.99 | locus YNL322C, strain KRE1 (second series), active compounds read low 1.04 | locus YNL322C, strain KRE1, active compounds read low 1.01 | locus YNR049C, strain mso1, active compounds read low 1.02 | locus YNR052C, strain pop2, active compounds read low 0.998 | locus YOL012C, strain htz1 0.827 | locus YOL147C, strain pex11, active compounds read low 0.995 | locus YOR001W, strain rrp6, active compounds read low 0.995 | locus YOR061W, strain CKA2, active compounds read low 1.01 | locus YOR069W, strain VPS5, active compounds read low 1.01 | locus YOR070C, strain gyp1, active compounds read low 1.02 | locus YOR080W, strain dia2, active compounds read low 1.04 | locus YOR083W, strain WHI5, active compounds read low 1.02 | locus YOR106W, strain vam3, active compounds read low 1.02 | locus YOR136W, strain idh2, active compounds read low 0.994 | locus YOR144C, strain elg1, active compounds read low 0.993 | locus YOR184W, strain ser1, active compounds read low 1 | locus YOR231W, strain MKK1, active compounds read low 0.991 | locus YOR265W, strain rbl2, active compounds read low 1.02 | locus YOR270C, strain vph1, active compounds read low 1.05 | locus YOR290C, strain snf2, active compounds read low 0.99 | locus YOR316C, strain cot1, active compounds read low 0.986 | locus YPL051W, strain arl3, active compounds read low 1.01 | locus YPL078C, strain atp4, active compounds read low 1.02 | locus YPL106C, strain sse1, active compounds read low 1.01 | locus YPL240C, strain hsp82, active compounds read low 1.02 | locus YPL256C, strain CLN2, active compounds read low 0.977 | locus YPR119W, strain clb2, active compounds read low 0.992 | locus YPR141C, strain kar3, active compounds read low 0.996 | locus YPR163C, strain tif3, active compounds read low 1.01 | locus YPR167C, strain met16, active compounds read low 0.999 | strain wtn01, active compounds read low 1.05
